The nature of assay [1]: qHTS assay to test for compound auto fluorescence at 535 nm (green) in HEK293 cells (AID 720680). (In general: qHTS replaces the single test concentration by a dilution series.)
The nature of assay [2]: qHTS assay to test for compound auto fluorescence at 460 nm (blue) in HEK293 cell free culture (AID 720681). In a few lines: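 Compounds were added to cell-free DMEM with 10% FBS and fluorescence read directly. The blue channel used 405 nm excitation and 460 nm emission, with triamterene as the reference fluorophore.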
Assay [3] in a line: qHTS assay to test for compound auto fluorescence at 535 nm (green) in HEK293 cell free culture (AID 720682). In a few lines: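 Read-out: 485/535 nm fluorescence intensity, calibrated against fluorescein. Medium only (DMEM + 10% FBS, no cells); test compound or DMSO vehicle added by pintool before plate reading.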
Assay [4] in a line: qHTS assay to test for compound auto fluorescence at 590 nm (red) in HEK293 cell free culture (AID 720683). The procedure, abridged:
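Cell-free wells of DMEM with 10% FBS received compound, and intrinsic fluorescence was read at excitation/emission 540/590 nm. Values expressed as equivalence to Rose Bengal sodium.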

A short description of assay [5]: qHTS assay to test for compound auto fluorescence at 590 nm (red) in HepG2 cell free culture (AID 720684). In a few lines: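 Compounds are added to culture medium (MEM, 10% FBS) lacking cells, then fluorescence is read at excitation 540 nm, emission 590 nm, with Rose Bengal sodium as the equivalency standard.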
Assay [6] in a line: qHTS assay to test for compound auto fluorescence at 460 nm (blue) in HepG2 cell free culture (AID 720685). In a few lines: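 Compound (23 nL) or DMSO pinned into cell-free MEM with 10% FBS; blue fluorescence read at 405/460 nm excitation/emission, expressed as auto-fluorescence equivalency to triamterene.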
Assay [7] is described as follows: qHTS assay to test for compound auto fluorescence at 535 nm (green) in HepG2 cell free culture (AID 720686).
Assay [8] is described as follows: qHTS assay to test for compound auto fluorescence at 460 nm (blue) in HepG2 cells (AID 720687). The procedure, abridged:
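HepG2 cells in MEM with 10% FBS, attached overnight at 37 C, were exposed to compound or DMSO for 1 hr at 37 C, 5% CO2. Blue fluorescence was read at 405/460 nm, with triamterene as reference fluorophore.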

Assay [9] can be described thus: qHTS assay to identify small molecule antagonists of the glucocorticoid receptor (GR) signaling pathway - cell viability counter screen (AID 720693). Further: nearly all actives have a fitted effect of over 55% in size. Further: potency means the concentration at half of the fitted maximal effect.
Assay [10] is described as follows: qHTS assay for identifying genotoxic compounds that show differential cytotoxicity against isogenic chicken DT40 cell lines with known DNA damage response pathways - wild type cell line (AID 743012). Further: nearly all actives have a fitted effect of over 60% in size. Further: potency means the concentration at half of the fitted maximal effect. The procedure, abridged: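 Cells (DT40 wild type, 300/well) are treated with DMSO-dissolved compounds after a ~0.5 h pre-incubation and kept 40 h at 37 C/5% CO2. Viability is then measured by CellTiter-Glo luminescence following 30 min at room temperature.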

The nature of assay [11]: qHTS assay for identifying genotoxic compounds that show differential cytotoxicity against isogenic chicken DT40 cell lines with known DNA damage response pathways - Rev3 mutant cell line (AID 743014). Further: nearly all actives have a fitted effect of over 55% in size. Further: potency means the concentration at half of the fitted maximal effect.
A short description of assay [12]: qHTS assay for identifying genotoxic compounds that show differential cytotoxicity against isogenic chicken DT40 cell lines with known DNA damage response pathways - Rad54/Ku70 mutant cell line (AID 743015). Further: nearly all actives have a fitted effect of over 60% in size. Further: potency means the concentration at half of the fitted maximal effect.
Assay [13] in a line: qHTS assay to identify small molecule antagonists of the androgen receptor (AR) signaling pathway - cell viability counter screen (AID 743033; further: nearly all actives have a fitted effect of over 45% in size; further: potency means the concentration at half of the fitted maximal effect).
Assay [14] can be described thus: qHTS assay to identify small molecule antagonists of the androgen receptor (AR) signaling pathway using the MDA cell line - cell viability counter screen (AID 743041; further: nearly all actives have a fitted effect of over 45% in size; further: potency means the concentration at half of the fitted maximal effect). In a few lines: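 Same-well cytotoxicity was assessed by CellTiter-Fluor in MDA-kb2 AR-luc cells after 16 h of compound treatment under R1881 agonism.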
In assay [15] the target is Androgen receptor (Homo sapiens) (UniProt P10275). The experiment in a line: qHTS assay to identify small molecule antagonists of the androgen receptor (AR) signaling pathway (AID 743035; active means well fitted inhibition curve with a large enough effect in the signal ratio in the repeat runs, not every such curve was filed as active; the % refers to the signal ratio). In a few lines:
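Antagonism is scored as loss of R1881-driven beta-lactamase reporter expression in HEK293 cells carrying the reporter under a UAS element, after 16 h co-treatment at 37C and a 2 h room-temperature FRET substrate read.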

Assay [16] shares this target. The experiment in a line: qHTS assay to identify small molecule agonists of the androgen receptor (AR) signaling pathway using the MDA cell line (AID 743040; further: nearly all actives have a fitted effect of over 20% in size). In a few lines:
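Human breast carcinoma MDA-kb2 reporter cells (MMTV-luc, AR/GR elements) were treated for 16 h at 37C in 0% CO2 following a 5 h settling period. Signal was quantified by ONE-Glo luminescence.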

For assay [17] the target is unchanged. The assay is described as follows: qHTS assay to identify small molecule antagonists of the androgen receptor (AR) signaling pathway using the MDA cell line (AID 743042; further: nearly all actives have a fitted effect of over 55% in size; further: potency means the concentration at half of the fitted maximal effect). The procedure, abridged:
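MDA-kb2 breast carcinoma cells carrying MMTV-luciferase (AR/GR responsive) were co-treated with compounds and the agonist R1881 for 16 h at 37C. Inhibition read as ONE-Glo luminescence; CellTiter-Fluor fluorescence measured in parallel for cytotoxicity.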

The target of assay [18] is Glucocorticoid receptor (Homo sapiens) (UniProt P04150). The experiment in a line: qHTS assay to identify small molecule agonists of the glucocorticoid receptor (GR) signaling pathway (AID 720691; active means well fitted activation curve with a large enough effect in the signal ratio in the repeat runs, not every such curve was filed as active; the % refers to the signal ratio). The following applies: GR-bla HeLa, beta-lactamase reporter ratio, 18 h; activation: at 62.4 µM (top of the series). In a few lines:
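Agonist mode in a HeLa line carrying a GRE-controlled beta-lactamase reporter. Compounds act for 18 h at 37 C before a 2 h room-temperature FRET substrate step and fluorescence reading.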

Assay [19] has the same target. The experiment in a line: qHTS assay to identify small molecule antagonists of the glucocorticoid receptor (GR) signaling pathway (AID 720692; active means well fitted inhibition curve with a large enough effect in the signal ratio in the repeat runs, not every such curve was filed as active; the % refers to the signal ratio). In a few lines: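 Cells plated, rested 4 h at 37 C/5% CO2; compounds in DMSO pin-transferred; dexamethasone added to 5 nM final; 18 h at 37 C; B/G FRET substrate added, 2 h room temperature; fluorescence measured.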

Records with an inconclusive call do not appear. The source made the active and inactive calls. Unless noted, the call rests on the fitted dose curve; in most records, active means well fitted curve in the direction sought with a large enough effect in the repeat runs; inconclusive means weak or mixed curves; inactive means no such curve, though single readings can be large; an effect the other way counts as inactive or inconclusive. Starred links: 1 amine or outer side, 2 acyl side, 3 side chain; linkers in the order of their positions; H or OH if unused. Positions of bridges follow the written chain, without caps; N, C: chain ends. Non-standard residues stand in square brackets, D forms with d. Residues, ends and D or L forms follow the SMILES beside them. *: point of attachment. X5 = NC1=N[C@@H]([C@H](N[*:1])C(=O)[*:2])C[C@H](O)N1; ΔAla(Z-3-ureido) = NC(=O)N/C=C(\N)C(=O)O; β3hOrn = NCCC[C@H](N)CC(=O)*; Dap = NC[C@H](N)C(=O)O

Androgen receptor (Homo sapiens), sequence (P10275 whole entry, looked up): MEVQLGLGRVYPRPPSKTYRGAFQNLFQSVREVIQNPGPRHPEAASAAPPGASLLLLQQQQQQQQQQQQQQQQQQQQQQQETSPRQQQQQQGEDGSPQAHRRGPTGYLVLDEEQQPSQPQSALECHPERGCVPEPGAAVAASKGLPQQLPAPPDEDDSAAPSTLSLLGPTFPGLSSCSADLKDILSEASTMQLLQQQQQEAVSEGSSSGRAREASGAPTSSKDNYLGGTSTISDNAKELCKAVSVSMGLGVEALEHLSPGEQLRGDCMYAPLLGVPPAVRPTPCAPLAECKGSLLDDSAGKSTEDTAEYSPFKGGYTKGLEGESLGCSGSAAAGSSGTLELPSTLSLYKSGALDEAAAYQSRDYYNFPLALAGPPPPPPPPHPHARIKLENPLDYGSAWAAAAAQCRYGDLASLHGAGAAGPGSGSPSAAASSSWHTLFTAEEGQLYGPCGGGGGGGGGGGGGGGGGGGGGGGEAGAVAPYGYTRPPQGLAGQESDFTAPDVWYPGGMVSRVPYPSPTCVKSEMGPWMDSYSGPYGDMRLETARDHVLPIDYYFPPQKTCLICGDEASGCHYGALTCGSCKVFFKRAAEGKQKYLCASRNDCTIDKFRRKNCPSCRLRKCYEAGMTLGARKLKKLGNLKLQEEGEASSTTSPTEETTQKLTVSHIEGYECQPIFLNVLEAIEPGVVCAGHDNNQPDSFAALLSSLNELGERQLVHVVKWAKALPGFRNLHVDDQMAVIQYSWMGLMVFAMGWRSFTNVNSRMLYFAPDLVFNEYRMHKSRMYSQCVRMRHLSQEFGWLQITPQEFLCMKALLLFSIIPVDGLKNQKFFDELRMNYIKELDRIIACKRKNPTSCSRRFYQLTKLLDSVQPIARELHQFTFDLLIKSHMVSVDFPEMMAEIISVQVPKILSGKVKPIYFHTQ
Glucocorticoid receptor (Homo sapiens), sequence (P04150 whole entry, looked up): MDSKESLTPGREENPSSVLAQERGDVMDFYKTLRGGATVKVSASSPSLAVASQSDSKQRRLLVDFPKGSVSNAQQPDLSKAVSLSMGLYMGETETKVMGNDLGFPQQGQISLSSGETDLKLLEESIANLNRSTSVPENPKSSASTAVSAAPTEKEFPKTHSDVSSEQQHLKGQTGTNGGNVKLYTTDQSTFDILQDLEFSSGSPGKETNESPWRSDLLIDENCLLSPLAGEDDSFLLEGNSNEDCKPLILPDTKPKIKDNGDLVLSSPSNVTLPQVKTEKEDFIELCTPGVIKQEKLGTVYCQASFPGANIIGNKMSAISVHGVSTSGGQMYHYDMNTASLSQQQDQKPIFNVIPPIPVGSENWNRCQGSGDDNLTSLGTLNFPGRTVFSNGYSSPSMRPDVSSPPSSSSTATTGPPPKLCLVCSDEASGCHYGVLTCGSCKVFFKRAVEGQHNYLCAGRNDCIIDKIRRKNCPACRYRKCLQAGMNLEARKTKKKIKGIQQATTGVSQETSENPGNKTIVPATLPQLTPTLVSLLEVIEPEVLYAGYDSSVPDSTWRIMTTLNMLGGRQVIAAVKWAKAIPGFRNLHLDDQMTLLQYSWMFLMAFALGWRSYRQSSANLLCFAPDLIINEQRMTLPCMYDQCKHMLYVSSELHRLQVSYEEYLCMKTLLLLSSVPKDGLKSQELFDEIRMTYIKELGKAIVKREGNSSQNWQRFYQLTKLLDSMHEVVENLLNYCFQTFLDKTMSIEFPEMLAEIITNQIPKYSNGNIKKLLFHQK

As to `O=S(O)CNc1ccc(S(=O)(=O)c2ccc(NCS(=O)O)cc2)cc1`, the Potency entry in [1], in assay [2], in [3], in assay [4], in assay [5] and in assay [7] was “inactive” throughout. Also, the Potency entry in [9], in [10], in [11], in assay [12], in assay [13] and in [14] was “inactive” throughout. Moreover, the result in assay [6] and in assay [8] was inactive.

With `NCCC[C@H](N)CC(=O)N[C@H]1CNC(=O)[C@H]([C@H]2C[C@H](O)NC(N)=N2)NC(=O)/C(=C/NC(N)=O)NC(=O)[C@H](CO)NC(=O)[C@H](CO)NC1=O` (β3hOrn-[Dap]SS[ΔAla(Z-3-ureido)][X5]; lactam 1-C), the Potency entry in [1], in assay [2], in assay [3], in [4], in [5] and in [7] was “inactive” in each case. The Potency result in assay [9], in [10], in assay [11], in assay [12], in [13] and in assay [14] was “inactive” throughout. The call in assay [6] and in assay [8] was inactive.

For `CCC(=O)OCC(=O)[C@@]1(OC(=O)CC)[C@H](C)C[C@H]2[C@@H]3CCC4=CC(=O)C=C[C@]4(C)[C@@]3(F)[C@@H](O)C[C@@]21C`, the Potency result in [1], in assay [2], in assay [3], in assay [4], in [5] and in assay [7] was “inactive” in each case. Also, the Potency result in assay [9] and in assay [14] was “inactive” in each case. Also, the call in assay [6] and in assay [8] was inactive. Further, the Potency in [10] is 23.7 µM (active); in assay [11], 29.8 µM (active); in assay [12], 26.6 µM (active).

For `CC[C@H](C)[C@H]1O[C@]2(CC[C@@H]1C)C[C@@H]1C[C@@H](C/C=C(\C)[C@@H](O[C@H]3C[C@H](OC)[C@@H](O[C@H]4C[C@H](OC)[C@@H](O)[C@H](C)O4)[C@H](C)O3)[C@@H](C)/C=C/C=C3\CO[C@@H]4[C@H](O)C(C)=C[C@@H](C(=O)O1)[C@]34O)O2`, the Potency result in assay [1], in assay [2], in assay [3], in assay [4], in assay [5] and in assay [7] was “inactive” throughout. The Potency result in [15], in assay [16], in assay [14] and in [17] was “inactive” each time. The compound was classed as inactive in assay [6] and in [8]. Besides, the Potency in [9] is 6.01 µM (active); in assay [10], 3.76 µM (active); in assay [12], 7.5 µM (active).

Consider `CCCCCCOc1ccc(C(=N)N(CCCC)CCCC)c2ccccc12`, for which the Potency entry in assay [1], in assay [2], in assay [3], in assay [4], in assay [5] and in assay [7] was “inactive” in each case. Also, the Potency result in [16] was “inactive”. The compound was called inactive in assay [6] and in assay [8]. For the same compound, the Potency in [9] is 13.4 µM (active); in assay [11] it was 5.31 µM (active); in assay [12], 5.96 µM (active); in assay [13], 15.1 µM (active); in assay [14], 18.8 µM (active); in assay [17], 16.8 µM (active).

Consider `CC(=O)N[C@@H](C=O)[C@@H](O)[C@H](O)[C@H](O)CO`, for which the Potency result in assay [1], in assay [2], in assay [3], in assay [4], in assay [5] and in [7] was “inactive” each time. The Potency result in assay [9], in [10], in assay [12] and in assay [14] was “inactive” each time. The call in assay [6] and in assay [8] was inactive.

`COc1ccc(CNCC(O)COc2ccc3[nH]c(=O)ccc3c2)cc1OC` (stereo not drawn): the Potency result in [1], in assay [2], in [3], in [4], in [5] and in [7] was “inactive” throughout. Also, the Potency entry in [18], in assay [19], in [9], in assay [10], in assay [11] and in assay [12] was “inactive” in each case. In addition, the Potency entry in [13] and in [14] was “inactive” throughout. For the same compound, the compound was classed as inactive in assay [6].
